The record followed here is ChEMBL document CHEMBL1961873, “Compounds: GSK PKIS; Assays: Nanosyn kinase panel” (2012).

The target of experiment [1] is T1, Serine/threonine-protein kinase D2 (Homo sapiens) (UniProt Q9BZL6).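 Also: mean value of PRKD2 inhibition, from the GSK PKIS screening panel.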
T1 sequence (whole entry): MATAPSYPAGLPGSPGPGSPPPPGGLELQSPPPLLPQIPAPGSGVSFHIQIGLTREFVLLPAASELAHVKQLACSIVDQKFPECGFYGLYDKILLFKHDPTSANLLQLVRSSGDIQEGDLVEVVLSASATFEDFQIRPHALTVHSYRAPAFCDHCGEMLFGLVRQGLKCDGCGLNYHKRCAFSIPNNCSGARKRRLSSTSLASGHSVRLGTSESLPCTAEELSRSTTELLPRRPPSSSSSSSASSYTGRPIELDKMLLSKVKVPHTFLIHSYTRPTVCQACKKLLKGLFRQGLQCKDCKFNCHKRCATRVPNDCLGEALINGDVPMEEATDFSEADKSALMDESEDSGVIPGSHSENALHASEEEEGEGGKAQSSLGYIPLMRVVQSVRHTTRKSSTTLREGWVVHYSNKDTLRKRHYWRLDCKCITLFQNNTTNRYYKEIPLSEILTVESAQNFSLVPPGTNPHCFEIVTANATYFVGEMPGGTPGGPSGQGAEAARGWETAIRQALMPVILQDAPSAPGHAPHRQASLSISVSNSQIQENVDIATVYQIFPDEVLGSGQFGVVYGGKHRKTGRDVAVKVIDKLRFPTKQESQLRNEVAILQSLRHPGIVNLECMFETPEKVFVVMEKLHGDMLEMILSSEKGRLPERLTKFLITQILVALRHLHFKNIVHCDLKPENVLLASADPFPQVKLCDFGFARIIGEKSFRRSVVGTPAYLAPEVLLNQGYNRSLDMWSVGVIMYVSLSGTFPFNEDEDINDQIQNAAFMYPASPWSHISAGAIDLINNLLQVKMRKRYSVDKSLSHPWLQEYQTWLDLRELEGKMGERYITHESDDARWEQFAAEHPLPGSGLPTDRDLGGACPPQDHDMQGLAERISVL
Conditions: at 1 µM.

Experiment [2] has as its target T2, Serine/threonine-protein kinase D3 (Homo sapiens) (UniProt O94806).
T2 sequence (whole entry): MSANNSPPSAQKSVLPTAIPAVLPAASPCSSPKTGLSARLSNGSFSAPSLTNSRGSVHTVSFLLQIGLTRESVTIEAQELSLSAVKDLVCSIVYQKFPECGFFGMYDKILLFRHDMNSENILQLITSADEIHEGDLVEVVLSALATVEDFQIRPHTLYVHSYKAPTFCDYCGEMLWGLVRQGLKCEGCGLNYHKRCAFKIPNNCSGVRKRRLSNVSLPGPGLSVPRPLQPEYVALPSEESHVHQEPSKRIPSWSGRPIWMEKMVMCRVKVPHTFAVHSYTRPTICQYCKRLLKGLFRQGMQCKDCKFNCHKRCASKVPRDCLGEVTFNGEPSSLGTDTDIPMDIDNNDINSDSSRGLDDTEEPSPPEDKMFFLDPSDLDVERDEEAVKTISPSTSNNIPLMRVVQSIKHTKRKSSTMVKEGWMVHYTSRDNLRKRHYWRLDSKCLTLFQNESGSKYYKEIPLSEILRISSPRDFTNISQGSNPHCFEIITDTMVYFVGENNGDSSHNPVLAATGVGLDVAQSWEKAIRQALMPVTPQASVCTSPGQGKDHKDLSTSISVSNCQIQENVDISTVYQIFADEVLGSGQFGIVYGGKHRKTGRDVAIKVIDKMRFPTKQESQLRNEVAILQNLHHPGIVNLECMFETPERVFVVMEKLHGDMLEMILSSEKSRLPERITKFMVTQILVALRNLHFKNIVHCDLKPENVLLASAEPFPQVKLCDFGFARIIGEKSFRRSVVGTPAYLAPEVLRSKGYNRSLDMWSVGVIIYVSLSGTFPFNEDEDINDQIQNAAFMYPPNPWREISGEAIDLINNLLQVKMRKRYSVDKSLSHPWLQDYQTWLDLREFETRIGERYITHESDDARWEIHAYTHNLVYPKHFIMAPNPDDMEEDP
Conditions: at 0.1 µM.

For experiment [3], the target named is T2, Serine/threonine-protein kinase D3 (Homo sapiens). Conditions: at 1 µM.
For experiment [4], the target named is T3, cGMP-dependent protein kinase 1 (Homo sapiens) (UniProt Q13976).
T3 sequence (whole entry): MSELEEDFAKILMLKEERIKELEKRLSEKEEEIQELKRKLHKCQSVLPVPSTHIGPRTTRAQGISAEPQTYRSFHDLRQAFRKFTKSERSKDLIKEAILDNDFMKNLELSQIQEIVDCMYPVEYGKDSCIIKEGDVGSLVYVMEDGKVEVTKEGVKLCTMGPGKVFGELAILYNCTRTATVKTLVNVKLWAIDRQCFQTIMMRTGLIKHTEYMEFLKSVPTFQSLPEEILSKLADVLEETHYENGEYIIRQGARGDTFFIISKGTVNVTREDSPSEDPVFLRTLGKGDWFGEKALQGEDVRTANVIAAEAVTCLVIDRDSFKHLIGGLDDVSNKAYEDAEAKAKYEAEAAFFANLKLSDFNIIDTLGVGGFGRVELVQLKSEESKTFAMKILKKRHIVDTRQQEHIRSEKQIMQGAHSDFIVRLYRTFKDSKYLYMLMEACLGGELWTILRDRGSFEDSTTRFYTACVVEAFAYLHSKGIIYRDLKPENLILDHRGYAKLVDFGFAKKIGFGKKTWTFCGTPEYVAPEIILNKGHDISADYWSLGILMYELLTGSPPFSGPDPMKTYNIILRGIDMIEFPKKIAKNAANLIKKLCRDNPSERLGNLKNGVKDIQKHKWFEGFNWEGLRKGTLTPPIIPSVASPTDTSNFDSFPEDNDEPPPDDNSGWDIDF
Conditions: at 0.1 µM.

Experiment [5] deals with T3, cGMP-dependent protein kinase 1 (Homo sapiens). Conditions: at 1 µM.
Experiment [6] addresses T4, cGMP-dependent protein kinase 2 (Homo sapiens) (UniProt Q13237).
T4 sequence (whole entry): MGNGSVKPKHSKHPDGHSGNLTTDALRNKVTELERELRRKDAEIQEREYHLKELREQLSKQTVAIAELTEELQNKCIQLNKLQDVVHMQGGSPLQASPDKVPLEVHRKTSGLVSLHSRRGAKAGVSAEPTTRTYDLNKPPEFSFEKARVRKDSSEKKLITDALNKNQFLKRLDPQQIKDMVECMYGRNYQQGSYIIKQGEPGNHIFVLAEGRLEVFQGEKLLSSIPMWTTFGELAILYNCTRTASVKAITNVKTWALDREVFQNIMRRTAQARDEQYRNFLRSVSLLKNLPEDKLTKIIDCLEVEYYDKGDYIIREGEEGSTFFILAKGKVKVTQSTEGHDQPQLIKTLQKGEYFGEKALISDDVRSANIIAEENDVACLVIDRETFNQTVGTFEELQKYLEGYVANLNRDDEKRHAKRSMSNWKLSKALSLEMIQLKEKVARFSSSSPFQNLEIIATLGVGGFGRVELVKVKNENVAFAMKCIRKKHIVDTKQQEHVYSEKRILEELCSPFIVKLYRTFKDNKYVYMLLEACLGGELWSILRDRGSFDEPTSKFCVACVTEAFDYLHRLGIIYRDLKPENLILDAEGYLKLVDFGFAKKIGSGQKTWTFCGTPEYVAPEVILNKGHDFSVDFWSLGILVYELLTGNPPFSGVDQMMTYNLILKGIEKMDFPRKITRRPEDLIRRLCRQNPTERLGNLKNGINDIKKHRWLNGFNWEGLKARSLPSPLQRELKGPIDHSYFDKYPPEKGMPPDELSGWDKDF
Conditions: at 0.1 µM.

Experiment [7] concerns the target T4, cGMP-dependent protein kinase 2 (Homo sapiens). The conditions noted are these: at 1 µM.
Experiment [8] concerns the target T5, cAMP-dependent protein kinase catalytic subunit PRKX (Homo sapiens) (UniProt P51817).
T5 sequence (whole entry): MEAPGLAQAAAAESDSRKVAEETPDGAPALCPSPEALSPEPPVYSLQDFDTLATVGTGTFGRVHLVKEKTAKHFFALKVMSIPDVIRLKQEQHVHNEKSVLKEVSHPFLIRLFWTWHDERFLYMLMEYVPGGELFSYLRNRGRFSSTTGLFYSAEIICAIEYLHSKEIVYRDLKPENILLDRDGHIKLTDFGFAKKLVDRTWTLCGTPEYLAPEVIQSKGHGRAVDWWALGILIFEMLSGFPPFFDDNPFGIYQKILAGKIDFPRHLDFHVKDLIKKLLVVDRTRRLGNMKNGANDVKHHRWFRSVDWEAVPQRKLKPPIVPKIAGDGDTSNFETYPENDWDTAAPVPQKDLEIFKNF
Conditions: at 0.1 µM.

The target in experiment [9] is T5, cAMP-dependent protein kinase catalytic subunit PRKX (Homo sapiens). Conditions: at 1 µM.
Experiment [10] has as its target Rho-associated protein kinase 1 (Homo sapiens) (UniProt Q13464). Conditions: at 0.1 µM.
For experiment [11] the target is unchanged. The conditions noted are these: at 1 µM.
For experiment [12], the target named is Rho-associated protein kinase 2 (Homo sapiens) (UniProt O75116). The conditions noted are these: at 0.1 µM.
Rho-associated protein kinase 2 (Homo sapiens), sequence (O75116 whole entry, looked up): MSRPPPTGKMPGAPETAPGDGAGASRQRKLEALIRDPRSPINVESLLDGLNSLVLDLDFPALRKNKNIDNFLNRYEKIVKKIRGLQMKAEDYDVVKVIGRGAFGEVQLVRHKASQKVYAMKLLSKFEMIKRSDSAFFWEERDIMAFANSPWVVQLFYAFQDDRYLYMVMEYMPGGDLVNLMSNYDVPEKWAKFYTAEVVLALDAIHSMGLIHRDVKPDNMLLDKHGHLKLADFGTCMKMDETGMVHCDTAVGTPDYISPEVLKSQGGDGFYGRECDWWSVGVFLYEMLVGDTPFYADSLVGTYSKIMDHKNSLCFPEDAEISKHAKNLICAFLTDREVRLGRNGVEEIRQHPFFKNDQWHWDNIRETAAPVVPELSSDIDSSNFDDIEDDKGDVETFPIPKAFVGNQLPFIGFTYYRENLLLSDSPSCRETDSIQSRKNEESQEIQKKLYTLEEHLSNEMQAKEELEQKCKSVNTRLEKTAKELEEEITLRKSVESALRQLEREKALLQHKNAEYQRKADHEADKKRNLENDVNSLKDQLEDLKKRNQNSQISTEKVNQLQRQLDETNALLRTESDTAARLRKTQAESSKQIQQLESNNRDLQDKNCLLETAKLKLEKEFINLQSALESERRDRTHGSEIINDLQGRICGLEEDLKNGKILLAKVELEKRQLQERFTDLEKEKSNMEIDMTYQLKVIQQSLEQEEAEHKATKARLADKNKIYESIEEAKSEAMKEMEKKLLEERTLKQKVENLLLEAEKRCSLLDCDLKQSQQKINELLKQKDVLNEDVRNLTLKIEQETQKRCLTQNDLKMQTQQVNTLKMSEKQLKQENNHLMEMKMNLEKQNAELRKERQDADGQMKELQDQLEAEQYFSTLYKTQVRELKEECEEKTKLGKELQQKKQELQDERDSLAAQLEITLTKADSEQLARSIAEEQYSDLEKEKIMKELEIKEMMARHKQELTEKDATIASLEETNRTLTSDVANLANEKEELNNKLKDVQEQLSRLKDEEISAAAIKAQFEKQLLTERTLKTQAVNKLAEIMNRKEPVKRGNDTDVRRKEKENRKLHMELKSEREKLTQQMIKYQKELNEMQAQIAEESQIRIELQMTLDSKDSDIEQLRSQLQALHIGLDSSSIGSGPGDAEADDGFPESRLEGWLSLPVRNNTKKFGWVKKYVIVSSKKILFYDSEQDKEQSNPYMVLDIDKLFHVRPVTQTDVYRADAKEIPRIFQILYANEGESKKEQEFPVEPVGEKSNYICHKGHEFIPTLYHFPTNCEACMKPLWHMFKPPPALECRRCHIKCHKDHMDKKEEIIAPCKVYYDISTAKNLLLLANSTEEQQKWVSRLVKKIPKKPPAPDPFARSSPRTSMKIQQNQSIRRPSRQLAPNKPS
Experiment [13] has the same target. Conditions: at 1 µM.
For experiment [14], the target named is Ribosomal protein S6 kinase alpha-1 (Homo sapiens) (UniProt Q15418). The conditions noted are these: at 0.1 µM.
Ribosomal protein S6 kinase alpha-1 (Homo sapiens), sequence (Q15418 whole entry): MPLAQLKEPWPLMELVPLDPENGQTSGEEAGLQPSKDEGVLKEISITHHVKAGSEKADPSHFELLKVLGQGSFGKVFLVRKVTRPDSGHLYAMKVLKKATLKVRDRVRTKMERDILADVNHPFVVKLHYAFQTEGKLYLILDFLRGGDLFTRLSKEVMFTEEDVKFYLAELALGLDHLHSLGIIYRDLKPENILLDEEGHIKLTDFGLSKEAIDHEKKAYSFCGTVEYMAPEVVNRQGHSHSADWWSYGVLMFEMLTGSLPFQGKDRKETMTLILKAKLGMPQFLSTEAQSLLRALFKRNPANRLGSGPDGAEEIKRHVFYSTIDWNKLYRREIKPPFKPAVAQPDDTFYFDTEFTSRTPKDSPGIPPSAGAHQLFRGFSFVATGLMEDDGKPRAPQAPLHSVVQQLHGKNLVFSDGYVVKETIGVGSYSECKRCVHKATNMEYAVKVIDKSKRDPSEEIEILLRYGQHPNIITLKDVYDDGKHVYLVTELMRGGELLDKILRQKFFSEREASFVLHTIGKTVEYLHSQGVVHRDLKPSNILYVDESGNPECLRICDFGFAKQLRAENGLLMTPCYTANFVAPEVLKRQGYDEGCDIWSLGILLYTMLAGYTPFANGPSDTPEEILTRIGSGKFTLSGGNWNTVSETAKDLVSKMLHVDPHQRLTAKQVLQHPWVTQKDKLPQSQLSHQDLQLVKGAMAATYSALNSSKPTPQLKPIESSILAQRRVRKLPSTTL
For experiment [15] the target is unchanged. Conditions: at 1 µM.
For experiment [16], the target named is Ribosomal protein S6 kinase alpha-3 (Homo sapiens) (UniProt P51812). Conditions: at 0.1 µM.
The target is the same in experiment [17]. The conditions noted are these: at 1 µM.
In experiment [18] the target is Ribosomal protein S6 kinase alpha-2 (Homo sapiens) (UniProt Q15349). Conditions: at 0.1 µM.
Ribosomal protein S6 kinase alpha-2 (Homo sapiens), sequence (Q15349 whole entry): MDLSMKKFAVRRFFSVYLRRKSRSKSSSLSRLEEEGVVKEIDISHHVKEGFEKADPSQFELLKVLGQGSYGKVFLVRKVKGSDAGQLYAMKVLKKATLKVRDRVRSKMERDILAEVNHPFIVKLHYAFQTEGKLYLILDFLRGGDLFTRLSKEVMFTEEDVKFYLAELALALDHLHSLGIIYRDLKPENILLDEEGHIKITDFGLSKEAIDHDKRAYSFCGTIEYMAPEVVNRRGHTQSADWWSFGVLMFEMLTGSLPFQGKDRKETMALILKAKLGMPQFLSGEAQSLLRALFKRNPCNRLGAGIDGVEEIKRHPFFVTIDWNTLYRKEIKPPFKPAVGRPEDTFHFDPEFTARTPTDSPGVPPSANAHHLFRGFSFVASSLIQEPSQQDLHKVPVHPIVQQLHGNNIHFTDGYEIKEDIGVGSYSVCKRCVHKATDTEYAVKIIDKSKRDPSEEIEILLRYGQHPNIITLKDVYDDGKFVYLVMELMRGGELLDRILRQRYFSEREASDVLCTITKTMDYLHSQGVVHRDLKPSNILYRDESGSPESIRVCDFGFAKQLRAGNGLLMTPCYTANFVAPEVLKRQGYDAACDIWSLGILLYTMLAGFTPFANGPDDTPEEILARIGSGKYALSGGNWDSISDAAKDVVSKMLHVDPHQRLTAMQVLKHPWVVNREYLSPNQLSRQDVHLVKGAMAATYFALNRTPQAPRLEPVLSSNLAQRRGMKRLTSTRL
Experiment [19] has the same target. The conditions noted are these: at 1 µM.
The target of experiment [20] is Ribosomal protein S6 kinase alpha-6 (Homo sapiens) (UniProt Q9UK32). Conditions: at 0.1 µM.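 Also: reported value is the mean inhibition of RSK4, from the GSK PKIS kinase inhibitor screen.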
Ribosomal protein S6 kinase alpha-6 (Homo sapiens), sequence (Q9UK32 whole entry): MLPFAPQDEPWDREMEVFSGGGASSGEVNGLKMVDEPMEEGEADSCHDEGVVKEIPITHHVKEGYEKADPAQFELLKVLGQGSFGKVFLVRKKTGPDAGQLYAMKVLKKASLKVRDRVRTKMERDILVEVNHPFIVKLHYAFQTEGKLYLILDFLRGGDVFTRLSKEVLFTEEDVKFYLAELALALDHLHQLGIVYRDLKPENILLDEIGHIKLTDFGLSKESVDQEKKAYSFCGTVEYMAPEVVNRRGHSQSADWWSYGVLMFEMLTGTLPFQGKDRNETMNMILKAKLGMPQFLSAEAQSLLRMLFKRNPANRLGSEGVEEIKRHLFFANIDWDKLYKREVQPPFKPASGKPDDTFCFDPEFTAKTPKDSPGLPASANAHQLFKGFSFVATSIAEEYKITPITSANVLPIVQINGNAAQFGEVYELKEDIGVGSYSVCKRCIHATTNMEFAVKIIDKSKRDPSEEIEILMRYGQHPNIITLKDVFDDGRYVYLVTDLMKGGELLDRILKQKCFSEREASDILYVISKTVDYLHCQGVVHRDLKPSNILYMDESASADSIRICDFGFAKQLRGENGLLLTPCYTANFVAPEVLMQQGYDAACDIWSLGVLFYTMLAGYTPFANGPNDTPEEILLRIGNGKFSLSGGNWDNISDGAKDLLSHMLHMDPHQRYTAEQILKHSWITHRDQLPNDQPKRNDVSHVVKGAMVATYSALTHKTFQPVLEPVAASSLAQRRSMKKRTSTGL

Rho-associated protein kinase 1 (Homo sapiens), sequence (Q13464 2-1354 limits assumed): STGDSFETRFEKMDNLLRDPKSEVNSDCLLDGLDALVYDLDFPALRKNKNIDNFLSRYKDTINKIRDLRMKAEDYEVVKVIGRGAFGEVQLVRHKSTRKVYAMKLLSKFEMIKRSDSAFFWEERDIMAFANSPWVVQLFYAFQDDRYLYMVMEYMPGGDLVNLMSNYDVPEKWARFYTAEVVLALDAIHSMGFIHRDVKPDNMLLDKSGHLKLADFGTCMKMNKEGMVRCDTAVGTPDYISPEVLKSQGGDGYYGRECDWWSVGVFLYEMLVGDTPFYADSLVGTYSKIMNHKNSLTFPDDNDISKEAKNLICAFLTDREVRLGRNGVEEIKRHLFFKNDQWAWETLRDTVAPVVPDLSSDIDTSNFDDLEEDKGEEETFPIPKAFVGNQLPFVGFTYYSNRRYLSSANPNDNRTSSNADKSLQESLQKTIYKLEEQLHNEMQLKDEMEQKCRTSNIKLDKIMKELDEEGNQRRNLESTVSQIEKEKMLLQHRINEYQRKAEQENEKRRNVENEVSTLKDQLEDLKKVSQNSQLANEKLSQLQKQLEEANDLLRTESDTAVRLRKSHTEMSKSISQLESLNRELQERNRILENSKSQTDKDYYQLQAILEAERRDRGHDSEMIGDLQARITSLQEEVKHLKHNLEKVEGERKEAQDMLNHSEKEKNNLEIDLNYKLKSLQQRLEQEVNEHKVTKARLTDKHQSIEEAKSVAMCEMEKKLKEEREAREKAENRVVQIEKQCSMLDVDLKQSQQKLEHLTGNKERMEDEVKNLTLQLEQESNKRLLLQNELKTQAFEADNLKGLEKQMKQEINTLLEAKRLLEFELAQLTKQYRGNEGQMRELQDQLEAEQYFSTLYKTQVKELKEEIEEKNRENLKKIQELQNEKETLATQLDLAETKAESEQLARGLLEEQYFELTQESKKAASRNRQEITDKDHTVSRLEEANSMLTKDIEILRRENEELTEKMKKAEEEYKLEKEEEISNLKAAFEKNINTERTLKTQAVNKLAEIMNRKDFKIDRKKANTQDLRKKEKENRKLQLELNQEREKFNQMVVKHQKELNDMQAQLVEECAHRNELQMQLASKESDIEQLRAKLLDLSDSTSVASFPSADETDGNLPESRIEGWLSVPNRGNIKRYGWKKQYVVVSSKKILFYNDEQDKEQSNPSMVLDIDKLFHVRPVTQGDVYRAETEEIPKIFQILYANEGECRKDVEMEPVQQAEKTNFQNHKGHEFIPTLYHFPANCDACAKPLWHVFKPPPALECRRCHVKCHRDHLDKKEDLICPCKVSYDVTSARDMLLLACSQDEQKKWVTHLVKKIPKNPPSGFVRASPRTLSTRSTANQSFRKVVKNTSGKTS

Regarding `NS(=O)(=O)c1ccc(-c2cc3ccncc3cc2OCc2ccccc2)cc1`, the inhibition in [1] is 4.54%; in experiment [2], 2.31%; in [3], 2.51%; in experiment [4], 0.96%; in [5] it was 4.78%; in experiment [6], 1.8%. The inhibition was 3.35% in [7]; 0.85% in [8]; 1.52% in [9]; 0.19% in experiment [10]; 4.04% in experiment [11]; 2.48% in experiment [12]. Besides, the inhibition in experiment [13] was 6.37%; in experiment [14] it was 1.11%; in experiment [15], 3.06%; in experiment [16], -0.24%; in [17], 0.92%; in [18], 0.22%. Further, the figures for the inhibition in experiment [19] and in experiment [20] were 2.19% and -0.43%, respectively.
Consider `Nc1nccc(C#Cc2cncnc2Nc2ccc(OCc3cccc(F)c3)c(Cl)c2)n1`, for which the inhibition in experiment [1] is 5.62%; in [2] it was 5.15%; in experiment [3] it was 5.74%; in [4], 2.37%; in experiment [5] it was 5.43%; in [6] it was 1.99%. For the same compound, the inhibition in experiment [7] is 7.43%; in experiment [8], 0.49%; in experiment [9], -0.22%; in experiment [10] it was 0.91%; in experiment [11] it was 3.74%; in experiment [12], 2.53%. In addition, the inhibition in [13] is 4.22%; in experiment [14] it was 1.3%; in experiment [15] it was 2.85%; in experiment [16], 0.4%; in experiment [17] it was 0.81%; in experiment [18], 2.21%. Further, the inhibition in experiment [19] worked out at 2.85%; in [20] it was 0.59%.
For the compound `CN(C)C(=O)O[C@@H]1CN[C@@H](C#Cc2cc3ncnc(Nc4ccc(OCc5cccc(F)c5)c(Cl)c4)c3s2)C1`, the inhibition is 5.06% in [1]; 1.06% in [2]; 4.35% in experiment [3]; -0.86% in experiment [4]; 1.64% in experiment [5]; 0.46% in experiment [6]. The inhibition in experiment [7] was 2.7%; in experiment [8] it was -0.77%; in experiment [9] it was -1.92%; in experiment [10], -0.58%; in experiment [11] it was 1.13%; in experiment [12], -1.58%. For the same compound, the inhibition in experiment [13] is -0.74%; in experiment [14], 0.43%; in [15] it was 0.71%; in experiment [16] it was 0.2%; in experiment [17], 1.13%; in experiment [18], 0.12%. Also, the inhibition came out at 2.54% in experiment [19] and 0.51% in experiment [20].

One may read the inhibition as the change of the read-out against control, counted positive when it falls.
